Laboratory results as given in PubChem BioAssay (NCI).
This is part of a sample that, as a whole, favours compounds with a hit. Of some 83,000 tested, about 20% had one in any assay.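 Compound tested at a single concentration for 48 hours in 96-well plates; a percent growth value below 10 was scored as active.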 Unmarked numbers belong to inactive results. Active and inactive are the calls of the source.

Tested on: HOP-92 NSCLC
Assay: NCI-60 one-dose screen, 48 h (100 = growth as untreated, 0 = no growth, -100 = all killed)
Settings: 10 µM unless noted
Description: Growth inhibition of the HOP-92 human Non-Small Cell Lung tumor cell line is measured as a screen for anti-cancer activity. Cells are grown in 96 well plates and exposed to the test compound for 48 hours. Compounds are tested at a single concentration, which is 10^-5 M for most compounds. The reported endpoint is percent growth (GI% or GIPRCNT), where numbers from 0 - 100% represent growth inhibition, and numbers from -100% - 0 represent cell death. For example, a value of 40 represents 60% growth inhibition. A value of 0 means no net growth occurred over the course of the experiment. A value of -40 indicates 40% of cells at the beginning of the experiment died by the end of the experiment. A value of -100 means all cells are dead at the end of the experiment.
NCI-60 Human Tumor Cell Lines Screen was performed using the standard one-dose NCI protocol, which is described in more detail at https://dtp.cancer.gov/discovery_development/nci-60/default.htm.
Compounds with GIPRCNT values below 10 were considered active. Activity score was based on GIPRCNT using the following formula: […]
Score is 0 for GIPRCNT values of 100 or above, 50 for GIPRCNT values of 0, and 100 for GIPRCNT values of -100.

Row | SMILES | growth
1 | COc1cc(-c2c3c(nc4c2c(C)nn4-c2ccccc2)-c2ccccc2C(=O)C3=O)cc(OC)c1OC | 83.7%
2 | CSc1nc(NCCCNc2ccnc3cc(Cl)ccc23)cc(-c2ccccc2)n1 | 33.5%
3 | CCCC(=O)Oc1ccc(/C(=C(/CC)Cc2ccccc2)c2ccc(OCCN3CCCC3)cc2)cc1 | 79.1%
4 | CNC(=O)c1cc(Oc2ccc3nc(NC(=O)Nc4ccc(N5CCC(N(C)C)CC5)cc4)sc3c2)ccn1 | 74.7%
5 | CC1=N/C(=C\c2cccc(Br)c2)C(=O)O1 | 107%
6 | C=C1CC[C@@H]2[C@](C)(COC(C)=O)[C@H](OC(C)=O)CC[C@@]2(C)[C@@H]1CC(Nc1ccc(S(=O)(=O)Nc2nc(C)cc(C)n2)cc1)C1=CCOC1=O (stereo not given in full) | 90.1%
7 | Nc1c(C(=O)Nc2ccccc2Cl)sc2nc3c(cc12)CCCCCC3 | 39.4%
8 | CCN(CC)CCCC(C)Nc1ccnc2c(OC)cccc12 (stereo not given) | 130%
9 | COc1cc(C2CC(=O)Nc3c2c(C)nn3-c2nc3ccccc3[nH]2)cc(OC)c1OC (stereo not given) | 89.8%
10 | CCCCCC(=O)N(CCCC)CCCC | 91.7%
11 | COc1ccc(/C=C/C(=O)c2ccc(NC(=O)c3cc4cc5ccccc5nc4s3)cc2)cc1OC | 108%
12 | CCCCCCNC(=O)Oc1ccc(/C(=C(\C)c2ccccc2)c2ccc(OCCN(CC)CC)cc2)cc1 | 39.1%
13 | COc1ccc(-c2cc(-c3ccc(N(C)C)cc3)nc(NC(=O)c3ccncc3)n2)cc1 | 62.8%
14 | Cc1ccc(S(=O)(=O)n2cc(-c3csc(-c4cn(C)c5ncccc45)n3)c3ccccc32)cc1 | 35.8%
15 | O=c1c2cccc3c(Nc4c(F)cccc4F)ccc(c32)c2nc3ccccc3n12 | 64.2%
16 | O=C(O)c1c([N+](=O)[O-])cnc2ccccc12 | 131%
17 | COc1cc(C2CC(=O)c3c(C)nn(-c4nc5ccccc5[nH]4)c3C2)cc(OC)c1OC (stereo not given) | -3.61% (active)
18 | COc1cc(NC(N)=NCC(C)(C)COc2ccc(C(F)(F)F)cc2)cnc1C#N | -9.25% (active)
19 | COc1nc2c(cc1S(=O)(=O)c1ccccc1)CCc1c-2cnn1-c1ccc(Cl)cc1 | 80.3%
20 | CCOC(=O)N1CCN(c2nc(Nc3cc(C)[nH]n3)c3ccccc3n2)CC1 | 31.3%

Row | SMILES | growth
21 | CC/C(=C(\c1ccc(O)cc1)c1ccc(OCCN(C)CCN(C)C(=O)CCCCC(=O)c2c(C)[nH]c(/C=C3\N=C(c4ccc[nH]4)C=C3OC)c2C)cc1)c1ccccc1 | 63.4%
22 | Oc1ccccc1/C=N/Nc1ccc2ccccc2n1 | 70.9%
23 | C/C(=C(/c1ccc(O)cc1)c1ccc(Cl)cc1)c1ccccc1 | -96% (active)
24 | COc1cc2c(c(OC)c1OC)-c1ccc(N=NC(N)=S)c(=O)cc1[C@@H](NC(C)=O)CC2 | 69.6%
25 | CSc1ncnc2c1ncn2C1CCCO1 (stereo not given) | 141%
26 | COc1c2ccccc2c(OC)c2[nH]c(=O)ccc12 | 72.9%
27 | CC/C=C\C[C@H](O)C/C=C1/C(=O)C=C[C@@H]1C/C=C\CCCC(N)=O | 37.6%
28 | Nc1ccc(N2CCOCC2)cc1 | 114%
29 | CC(=O)N1CC(Nc2ccc(OC(F)(F)F)cc2)=CC1=O | 50%
30 | Cc1ccc2c(NCCCN(C)C)c3c(C)nn(C)c3nc2c1 | 30%
31 | CC#Cc1nc2ccccc2c(=O)[nH]1 | 92.7%
32 | COc1cccc(NC(=O)c2sc3nc4c(cc3c2N)CN(Cc2ccccc2)CC4)c1 | 42.1%
33 | CC(=O)C1=C(O)C=C2Oc3c(C(=O)/C=C/c4ccccc4)c(O)c(C)c(O)c3[C@]2(C)C1=O | 15.5%
34 | COc1cc(-c2cc(-c3nc4ccc(Cl)cc4[nH]3)[nH]n2)cc(OC)c1OC | 67.2%
35 | C=CC[N+]1(CCO)CCN=C1CCCCCCCCCCCCC (stereo not given) | -18.3% (active)
36 | CC#CC#Cc1cccc(=O)o1 | 35.3%
37 | O=[N+]([O-])c1cccc(C2CC(c3ccccc3)=Nc3ccccc3S2)c1 (stereo not given) | 91.1%
38 | Cc1cc(Nc2nc(N3CCNCC3)nc3ccccc23)n[nH]1 | 80.2%
39 | CN1CCN(Cc2ccc(NC(=O)c3[nH]ncc3Nc3ncnc4[nH]ccc34)cc2)CC1 | -7.91% (active)
40 | O=C(CN1CCN(c2cc3c(cc2F)c(=O)c(C(=O)O)cn3C2CC2)CC1)Nc1nc(-c2ccccc2)cs1 | 70.8%
